Compound activity as filed in PubChem BioAssay.
Giardia killer: kills Giardia lamblia | Giardia lamblia trophozoite viability | activity change, % at 7.66 µM, hits read low | hit rate 0.15% among 340,000; in the data active means activity change below about -80%; inconclusive means between about -30% and that limit;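 further: parasites exposed to compound for two days anaerobically before the ATP read; on the % scale 0 is the no-effect control and ±100 the full control effect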
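Luminescence from cellular ATP indicates surviving trophozoites (100 cells/well) following 48 hrs anaerobic compound treatment at 37 deg C; signal develops 15-30 min at room temperature.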
MCF10A rereplic: induces DNA re-replication in MCF 10a normal breast cells; MCF 10A DNA re-replication, Hoechst nuclear intensity, 48 h; Potency, µM (titrated, usually from 46.1 µM), for inactives: at the highest dose activity, positive = re-replication, hits mostly activators; hit rate 2.9% among 350,000; AID 624296; further: potency means the concentration at half of the fitted maximal effect; % of control where 0% means no effect; nearly all actives have a fitted effect of over 50% in size
SW480 rerep: induces DNA re-replication in SW480 colon adenocarcinoma cells; SW480 DNA re-replication, Hoechst DNA content imaging, 48 h; Potency, µM (series often up to 46.1 µM), without a hit: at the highest dose re-replication activation, hits mostly activators; hit rate 1.8% among 340,000; further: potency means the concentration at half of the fitted maximal effect; % of control where 0% means no effect; nearly all actives have a fitted effect of over 55% in size
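Per well, 250 cells were exposed to pinned compound for 48 hr. Nuclear DNA was visualised with Hoechst (40 min, 37 C) and total object intensity recorded by fluorescence scanning.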
uPA surface inh: blocks generation of uPA at the cell surface; AID 540303; cell surface uPA generation assay, qHTS; Potency, µM (titrated, usually from 38.3 µM), inactives show at the highest dose activity change, negative = inhibition, hits mostly inhibitors; hit rate 0.31% among 330,000; active means well fitted inhibition curve with a large enough effect; inconclusive means small, poorly fitted or top-dose-only effect; inactive means no such curve, though single readings can be large or run the other way; tested in mouse RAW 264.7 cells; further: potency means the concentration at half of the fitted maximal effect; on the % scale 0 is the no-effect control and ±100 the full control effect; nearly all actives have a fitted effect of over 55% in size
* = called active by the depositor; ? = inconclusive; / = no result shown; [ ] = another dose, or the depositor's remark. This is a sample that favours compounds with a hit; in the whole collection about 4.3% have one here. Unless noted, the call rests on the fitted dose curve; in most records, active means well fitted activation curve with a large enough effect; inconclusive means small, poorly fitted or top-dose-only effect; inactive means no such curve, though single readings can be large or run the other way.

SMILES	Giardia killer	MCF10A rereplic	SW480 rerep	uPA surface inh
CCCS(=O)(=O)Nc1ccc(N2CCCCC2)c(S(=O)(=O)Nc2ccccc2OC)c1	-2	?	?	-3%
COc1cc(OC)cc(C(=O)Oc2c(CN3CCOCC3)cc(Cl)c3cccnc23)c1	-11	-3%	?	0%
Cc1ccc(C(=O)Nc2nc(-c3ccccn3)cs2)o1	10	1%	14%	?
CCOc1nc(NCCC2=CCCCC2)nc(N2CCOCC2)n1	33	21µM*	23µM*	10%
Cc1cccc(C)c1NC(=O)COC(=O)c1cc(-c2cccnc2)nc2ccccc12	9	12µM*	0%	8%
Cc1c(N=C2N=C(NC(=O)Nc3ccc(Cl)cc3)c3ccccc32)c(=O)n(-c2ccccc2)n1C	10	16µM*	7%	0%
O=c1c(/C=C(\O)c2ccc(F)cc2)nc2ccccc2n1-c1ccccc1	-4	6%	20%	8%
CC(NC(=O)C(Cc1ccccc1)NC(=O)c1ccccc1)C(=O)O (configuration not stated)	23	-2%	-14%	/
C/C(CC(=O)NC1CCCCC1)=N\NC(=O)Cc1ccc(-c2ccccc2)cc1	0	-11%	2%	2%
COc1cc(/C=C2\CC(C(C)(C)C)C/C(=C\c3cc(OC)c(OC)c(OC)c3)C2=O)cc(OC)c1OC (configuration not stated)	23	3.3µM*	7.3µM*	?
C=C1NC(=O)c2cc(CN(C)c3ccc(C(=O)N[C@@H](CCC(=O)O)C(=O)O)s3)ccc2N1	/	19%	2%	/
Nc1ncn(C2C[C@H](O)[C@@H](CO)O2)c(=O)n1 (some centres not stated)	/	13%	?	/
CCc1ccc(/C=N/NC(=O)c2cc(-c3ccncc3)nc3ccccc23)s1	5	1µM*	3.7µM*	-23%
CCn1c(SCc2ccccc2Cl)nc2nc3c(cc2c1=O)CCCC3	18	18µM*	?	-2%
CCOC(=O)C1CCN(C(=O)C2CCC(=O)N(CC3CCCCC3)C2)CC1 (configuration not stated)	-10	1%	-2%	-1%
CCOC(=O)c1cc(-c2ccccc2)nc2nc(N3CCCCC3)sc12	14	9.2µM*	4%	-4%
O=C(Nc1ccc(Cl)cc1)Nc1nnc(-c2ccncc2)s1	-4	?	-3%	37%
COc1cc(-c2nnc(CSc3nnc(Nc4ccc(C(C)C)cc4)s3)o2)cc(OC)c1OC	4	15µM*	28%	20%
Cc1ccccc1NC(=O)c1cccc2nc3ccccc3nc12	-10	?	18µM*	-4%
O=C(NCC(c1cccs1)N1CCOCC1)c1ccc(Cl)nc1 (configuration not stated)	-23	18µM*	?	?
COc1ccccc1-c1cccc([C@@H]2C[C@H]3[C@H](CON3C)CN2C(C)=O)c1	-10	-3%	17%[9.22 µM]	18%
Cc1cnc(C=NNC(N)=S)c2cccc(N)c12	1	25%	?	-7%
O=C(NCCC1CCCCN1S(=O)(=O)c1ccccc1)C(=O)Nc1ccccc1F (configuration not stated)	1	-4%	-123%	9%
CC(C)(C)OC(=O)N[C@@H](Cc1ccccc1)c1nnc(S(=O)(=O)Cc2cccc(F)c2)o1	13	?	?	-14%
COC(=O)c1ccc2nc(Nc3nc4c(F)cc(F)cc4s3)sc2c1	-23	2.3µM*	0.23µM*	2%
SMILES	Giardia killer	MCF10A rereplic	SW480 rerep	uPA surface inh
O=c1[nH]c(/C=C/c2ccccc2OC(F)F)nc2c1cnn2-c1ccccc1	-5	15µM*	?	-2%
Cc1cc(C(=O)N/N=C/c2ccc(C)s2)n[nH]1	-21	0%	-7%	-1%
COc1ccc(-c2csc3nc(-c4cccnc4)nc(Cl)c23)cc1OC	-8	18µM*	?	-4%
CCOc1ccc(C(=O)Cc2cc(OC)c(OC)cc2[N+](=O)[O-])cc1	18	4.6µM*	5.8µM*	9%
NCCCC(N)CC(=O)NC1CNC(=O)C(C2CC(O)N=C(N)N2)NC(=O)/C(=C/NC(N)=O)NC(=O)C(CO)NC(=O)C(CO)NC1=O (configuration not stated)	/	-1%	-4%	/
Cc1ccc(O)c(NC(=S)NC(=O)/C=C/c2ccccc2)c1	26	0%	-8%	11%
COC(=O)/C(=C\c1ccc(O)cc1)c1nc2ccccc2[nH]1	-27	16µM*	2.6µM*	-6%
O=C(/C=C/c1ccc([N+](=O)[O-])cc1)Nc1ncc([N+](=O)[O-])s1	-82*	?	?	?
